Compounds with a hit are over-represented: about 6.5% of the library has one in this group of screens.
NADH enzymes – inhibition of NAD/NADH coupling enzymes, library profiling. coupled PK/LDH NADH assays, four targets. IC50, µM (titrated, usually from 10 µM), without a hit: top-dose inhibition. 65,000 tested, 0.02% active. AID 774;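 active means single-dose screening hits from any of four coupled enzyme assays that gave an IC50 when retested across doses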;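 further: the DPM-DC format reads NADH fluorescence rather than 340 nm absorbance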
MK inhibit – blocks S. pneumoniae mevalonate kinase | purified MK, PK/LDH-coupled NADH absorbance 340 nm | AID 555 | inhibition, % at 10 µM | 65,000 tested, 0.48% active;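 active means ranked among the strongest by inhibition in the single 10 µM screen, a fixed top-ranked set picked for dose follow-up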
Spn DPM-DC inh – inhibitors of Streptococcus pneumoniae diphosphomevalonate decarboxylase | purified DPM-DC, PK/LDH coupled NADH fluorescence | 65,000 tested, 0.49% active | calls only at 10 µM;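 active means the 320 compounds with the highest percent inhibition in the single-dose primary screen, excluding strongly autofluorescent ones, cut at about 32% in these data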;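 further: kinetic rate of NADH fluorescence loss reporting ADP formed by the decarboxylase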
Fluor 339 460 – intrinsic fluorescence of library compounds, ex339/em460 – biochemical, MLSMR library, data from DPM-DC assay, artefact control, profiling panel; compound autofluorescence, ex339/em460 nm, NADH buffer; active compounds read high; 1 = no-compound wells, NADH background; fluorescence fold increase at 10 µM; 65,000 tested, 5.5% active;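 active means at 10 µM, mean starting fluorescence two-fold or more over control wells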;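 further: signal is the first read of a kinetic run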
Spn PMK inh – blocks S. pneumoniae phosphomevalonate kinase. inhibition, % at 10 µM. purified PMK, PK/LDH-coupled NADH absorbance 340 nm. AID 539. 65,000 tested, 0.49% active;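 active means top-ranked compounds by inhibition in the single 10 µM screen, taking a fixed number of the strongest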;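 further: 0% = full reaction with DMSO carrier and 100% = background rate without enzyme reaction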
Abs 340nm – compounds absorbing at 340 nm. compound absorbance at 340 nm, fold over control. fold change at 10 µM. 65,000 tested, under 10 active. AID 708;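 active means at 10 µM dose, initial 340 nm absorbance at least 2 fold that of control wells; inactive means change under 2 fold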;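 further: initial absorbance extrapolated from kinetic A340 decline of NADH oxidation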
Starred values were filed as active, the others as inactive; i = inactive; . = not tested or not shown; + = active, no number.

SMILES	NADH enzymes	MK inhibit	Spn DPM-DC inh	Fluor 339 460	Spn PMK inh	Abs 340nm
Cc1ccc(-n2nc(C(=O)NCc3ccco3)c3c4ccccc4n(C)c3c2=O)cc1	2%	0	i	2.2*	5	1
Cc1cc(-c2ccccc2)nc2[n+]1CCN2C	10%	3	i	1.6	12	1
Cc1ccc2cc3c(NC(=O)c4ccco4)nn(CC(C)C)c3nc2c1	3%	2	.	3.9*	3	1
COc1ccc(-c2c3c(=O)n(C)c(=O)n(C)c3cn2-c2cc(OC)ccc2OC)cc1	12%	11	.	3.7*	12	1
CC1(C)CC(=O)C2=C(C1)Oc1nc3ccccc3cc1C2C(C#N)C#N (stereo not given)	4%	8	i	1.1	0	1
CCOc1ccc(-c2nc(C#N)c(NCc3ccc4c(c3)OCO4)o2)cc1	5%	12	i	1.8	5	1
Cc1ccc(C(=O)c2cc(C)sc2NC(=O)CN2CCN(C(=O)c3ccco3)CC2)cc1	3%	3	i	1.1	6	1
CN1CCc2c(sc3nc(SCC(=O)N4CCOCC4)nc(N)c23)C1	3%	5	.	2.2*	0	1.2
COc1ccc2nc(NC(=O)C3CCCN(S(=O)(=O)c4cccc5nsnc45)C3)sc2c1 (stereo not given)	4%	7	i	1	8	0.98
CCOC(=O)C1CCCN(Cc2ccc3c(c2)OCO3)C1 (stereo not given)	0%	0	i	1.1	0	1
CCCOc1ccc(-c2nnc(-c3ccncc3)o2)cc1	7%	2	i	2.4*	3	1
CCN1CCN(C(=O)c2cnn3c(C(F)F)cc(-c4ccc(C)cc4)nc23)CC1	13%	9	i	2.3*	9	1.1
CCCn1c(=NC(=O)c2ccncc2)c(C(=O)OCC)cc2c(=O)n3cccc(C)c3nc21	7%	5	i	1.6	11	1
COC(=O)c1cc(-c2c(C)oc3cc(O)ccc3c2=O)c(C)o1	7%	16	.	2.4*	19	1
CCOC(=O)c1cnc2sc3c(n2c1=O)CCCC3	9%	3	.	5*	15	1.1
Cc1ccc(-c2cc3nc(C)cc(NCc4ccco4)n3n2)cc1	7%	5	i	3.3*	2	0.99
CCOC(=O)c1cc(-c2ccc3c(c2)OCCO3)nc2c1c(C)nn2CCC#N	6%	0	.	4.9*	11	1.1
CCn1nc(C(=O)N2CCN(Cc3ccc4c(c3)OCO4)CC2)c2ccccc2c1=O	12%	8	i	0.95	20	0.99
CC(C)CCNC(=O)Cn1c(NCCC(C)C)nc2c1c(=O)n(C)c(=O)n2C	1%	2	i	1.1	4	1
O=C(c1cc2c(s1)-c1ccccc1OC2)N1CCCC1	6%	9	.	2.2*	2	1.2
COc1ccccc1-c1nc(C#N)c(N2CCN(Cc3ccccc3)CC2)o1	18%	12	i	3.1*	13	1
CCOc1ccc(S(=O)(=O)Nc2ccccc2SC)c2cccnc12	1%	3	i	1.2	0	1.1
COc1cc2c(cc1OC)-c1cc(N3CCCc4ccccc43)nc(=O)n1CC2	6%	14	i	1.1	0	1.2
COc1ccccc1-c1nc(C#N)c(N2CCC(Cc3ccccc3)CC2)o1	12%	12	.	3.9*	11	1
Cn1c(=O)c2cc(S(=O)(=O)NCCC(=O)NCCC3=CCCCC3)ccc2n(C)c1=O	5%	1	i	1.1	13	1
SMILES	NADH enzymes	MK inhibit	Spn DPM-DC inh	Fluor 339 460	Spn PMK inh	Abs 340nm
Cc1cc(C)cc(OC(=O)N2CCOCC2)c1	5%	12	i	1.1	2	1
COC(=O)C1=CNC=C(C(=O)OC)C1c1ccc(Cl)cc1	2%	3	.	3.8*	0	1.1
CN1CCN(S(=O)(=O)c2ccc(Cc3ccc(S(=O)(=O)N4CCN(C)CC4)cc3)cc2)CC1	3%	0	i	1.1	9	1
c1nc(NCC2CCCO2)c2[nH]cnc2n1 (stereo not given)	6%	6	i	1.1	13	0.99
Cc1oc2cc(O)ccc2c(=O)c1Oc1ccccc1Br	3%	0	.	2.2*	5	1.1
O=C(OCc1cc(Cl)ccc1OC(F)F)c1cc(S(=O)(=O)O)ccc1O	6%	0	.	2.1*	11	1
O=C(O)C1C2C=CC(C2)C1C(=O)Nc1ccc(C(=O)N2CCCCC2)c(Cl)c1 (stereo not given)	5%	6	i	1.1	9	1
CSc1ccc2[nH]c(=O)cc(C)c2c1	2%	2	.	3.8*	1	1
COc1ccc(CNC(=O)C2CC(=O)N(c3ccc(OCC(=O)N4C(C)CCCC4C)cc3)C2)cc1 (stereo not given)	9%	10	i	1.1	11	1
CC1=C(C(=O)N2CCCCC2)C(c2cccs2)C2=C(CCCC2=O)N1 (stereo not given)	3%	0	.	2.1*	9	1.1
Cc1cc(C)c(S(=O)(=O)N2CCN(C)CC2)c(C)c1	6%	6	i	1	6	1
CC(=O)NCCn1c(SCc2cc(=O)n3cc(Cl)ccc3n2)nc2ccccc2c1=O	18%	7	+	2.1*	13	1.1
Nc1cc(C(=O)OCC(=O)NCc2ccco2)ccc1Cl	6%	3	i	1.8	10	1
Brc1ccc(-c2cn3cccnc3n2)cc1	3%	3	.	3.4*	14	1
COc1ccccc1C1/C(=C(/O)c2ccccc2)C(=O)C(=O)N1CC(C)O (stereo not given)	7%	11	i	1.1	7	1.1
Nc1cc(C(F)(F)F)ccc1C(=O)O	10%	0	.	2.1*	19	1.1
N#Cc1c(N)oc(-c2ccco2)c1-c1ccco1	5%	0	.	2.1*	10	1.1
Cc1ccc2cc3cc(C(=O)NCCC(C)C)oc3nc2c1	2%	0	.	5.1*	4	1.1
CCOCCCNC(=O)c1ccc(CS(=O)(=O)Cc2ccc(C)cc2)o1	5%	2	i	1.1	12	0.99
O=C(NCCN1CCN(C(=O)c2cc3ccccc3oc2=O)CC1)c1cc2ccccc2oc1=O	7%	3	i	1.3	17	1.1
Cc1cc2nn(-c3ccccc3)nc2cc1NC(=O)c1cccs1	1%	1	i	1.3	1	1.1
Cc1cc(N2CCOCC2)nc2cc(O)ccc12	4%	5	.	2.2*	3	1.1
COc1ccc(-c2ccc(-c3nnc(-c4cc(OC)ccc4OC)o3)cc2)cc1	13%	7	.	3.7*	18	1.1
CCOc1cc(N2CCOCC2)c(OCC)cc1NC(=O)CN1CCc2ccccc2C1	25%	73*	i	1.1	2	1.1
O=C(CSc1nc2ccccc2o1)NCCOc1ccccc1	3%	5	i	1.1	5	1
CCOC(=O)c1cnn2c(C(F)(F)F)cc(-c3ccco3)nc12	7%	8	.	4.3*	6	1.2
N#Cc1c(N)n(CCNC(=O)c2cccs2)c2nc3ccccc3nc12	4%	10	.	3*	7	0.99

Screening results as filed in PubChem.
